RORgamma inh: ROR gamma (mouse) transcription inhibition. Drosophila S2 Gal4-RORgamma UAS-luciferase reporter, 20 h. Potency, µM (titrated, usually from 53.6 µM), without a hit: at the highest dose activity change, negative = inhibition, usual class: inhibitors. hit rate 5.4% among 310,000. AID 2551; also: % is scaled to controls: 0 for no effect and ±100 for the full control effect; nearly all actives have a fitted effect of over 60% in size
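Drosophila Schneider cells stably carrying a metallothionein-driven Gal4 DBD–ROR gamma fusion and a UAS-Photinus luciferase reporter were exposed to compound for 1 hr, then induced with copper sulfate (700 uM final) for 20 hr at ambient temperature before luminescence reading.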
GLP-1R agonist: activates the human GLP-1 receptor; P43220; HEK293 GLP-1R CRE-luciferase, luminescence, 4-6 h; cells express a hypersensitive GLP-1R form; hit rate 0.007% among 380,000; Potency, µM (titrated, usually from 45.6 µM), for the others: top-dose activation, actives largely listed as activators; also: % of control where 0% means no effect
Target sequence (P43220 whole entry, looked up): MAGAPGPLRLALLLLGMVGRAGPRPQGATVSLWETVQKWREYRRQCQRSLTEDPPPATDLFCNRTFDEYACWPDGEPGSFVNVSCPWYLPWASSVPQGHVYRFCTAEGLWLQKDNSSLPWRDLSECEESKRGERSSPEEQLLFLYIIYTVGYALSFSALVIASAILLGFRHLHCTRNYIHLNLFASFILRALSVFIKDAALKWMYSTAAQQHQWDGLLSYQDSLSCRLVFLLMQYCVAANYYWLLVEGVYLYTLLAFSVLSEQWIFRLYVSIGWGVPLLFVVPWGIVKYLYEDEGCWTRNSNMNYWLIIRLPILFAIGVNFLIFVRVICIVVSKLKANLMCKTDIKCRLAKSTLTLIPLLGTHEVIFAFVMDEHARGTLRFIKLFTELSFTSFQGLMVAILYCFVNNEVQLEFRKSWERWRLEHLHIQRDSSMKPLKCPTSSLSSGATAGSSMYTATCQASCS
GLP1R cytotox: cytotoxicity counter-screen for GLP-1 receptor inverse agonists. hit rate 0.13% among 410,000. AID 624418. Potency, µM (doses to about 38.3 µM), for inactives: top-dose activity change, negative = inhibition, most hits filed as inhibitors. HEK293 cAMP-luciferase reporter cells, luminescence, 24 h;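 also: loss of luciferase light is scored as toxicity; % is scaled to controls: 0 for no effect and ±100 for the full control effect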
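Step one: seed cells (200 cells/uL, DMEM with 10% Nu serum, 1% pen-strep). Step two: 12-hour incubation at 37 deg C. Step three: pin 23 nL compound, incubate 24 hr. Step four: add luciferase reagent, read luminescence 12 min later.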
Gal4-VP16 FLuc: counter-screen for ROR gamma inhibitors: Gal4-VP16 reporter; Potency, µM (series often up to 53.6 µM), for inactives: at the top dose activity, negative = inhibition, hits mostly inhibitors; Drosophila S2 Gal4-VP16 UAS-luciferase, luminescence, 20 h; hit rate 3.5% among 310,000;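 also: Gal4-VP16 expression switched on by copper sulfate through the metallothionein promoter; % is scaled to controls: 0 for no effect and ±100 for the full control effect; nearly all actives have a fitted effect of over 50% in size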
GLP-1R inv ag: GLP-1 receptor (human) inverse agonism; HEK293 GLP-1R CRE-luciferase, luminescence, 24 h; GLP-1R form is constitutively active; Potency, µM (top dose mostly 38.3 µM), for the others: top-dose activity change, negative = inhibition, actives largely listed as inhibitors; hit rate 1.6% among 410,000; also: % is scaled to controls: 0 for no effect and ±100 for the full control effect; nearly all actives have a fitted effect of over 55% in size
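Seeding at 200 cells/uL, 12 h culture, 24 hr compound treatment, then luciferase reagent and a luminescence read; cells are HEK293 stably expressing a constitutively active GLP-1R plus cAMP-responsive luciferase.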
An asterisk follows results filed as active; ! = not active in a repeat; [ ] = dose if it differs, or a comment. Rows were chosen to be rich in hits. Some 5.9% of all compounds tested hit in one or more screens of this group. Calls follow the shape of the dose curve; as a rule, active = well fitted curve in the direction sought with a large enough effect; inconclusive = small, poorly fitted or top-dose-only effect, or another doubt; inactive = no such curve, though single readings can be large; an effect the other way counts as inactive or inconclusive. Potency is read from the fitted curve at half-maximal effect.

Screening Fc1ccc(N2CCN(C3=Nc4cccc5cccc3c45)CC2)cc1 returned RORgamma inh 13µM*, GLP-1R agonist 38%, GLP1R cytotox inconclusive, Gal4-VP16 FLuc -5% and GLP-1R inv ag inconclusive.
For CN1CCN(c2ccc(-c3ccc4ccccc4n3)cc2)CC1 the results were RORgamma inh 0.32µM*, GLP-1R agonist -8%, GLP1R cytotox -10%, Gal4-VP16 FLuc inconclusive and GLP-1R inv ag -76%.
`Cc1nc2c(sc3nc(N4CCOCC4)c4c(c32)CC(C)(C)OC4)c(-c2ccc(Cl)cc2)c1C(=O)O` gave RORgamma inh 17%, GLP-1R agonist 11%, GLP1R cytotox 80%, Gal4-VP16 FLuc 0% and GLP-1R inv ag 4.5µM*.
`CC1=CN2C(=N)/C(=C/c3cn(CCCOc4ccccc4C)c4ccccc34)C(=O)N=C2S1` gave RORgamma inh inconclusive, GLP-1R agonist -1%, GLP1R cytotox -3%, Gal4-VP16 FLuc inconclusive and GLP-1R inv ag -1%.
Screening COc1ccc(C(=O)Nn2c(SCC(=O)c3ccc(Cl)cc3)nc3ccccc3c2=O)cc1 returned RORgamma inh 11µM*, GLP-1R agonist -12%, GLP1R cytotox -11%, Gal4-VP16 FLuc inconclusive and GLP-1R inv ag 0%.
Screening COc1cc2c(cc1OC)C(c1ccc(-c3ccc(Cl)cc3Cl)o1)=NCC2 returned RORgamma inh 6.3µM*, GLP-1R agonist 4%, GLP1R cytotox 4%, Gal4-VP16 FLuc 20µM* and GLP-1R inv ag inconclusive.
For CCCCNc1nc(Oc2ccc(=O)n(-c3ccccc3)n2)nc(N(CC)CC)n1 the results were GLP1R cytotox 8% and GLP-1R inv ag 4%.
Screening CCN(Cc1ccccc1)C(=O)c1cc2c(s1)-c1c(C)cccc1OC2 returned GLP1R cytotox 7% and GLP-1R inv ag inconclusive.
`CNC1=C(Br)C(=O)c2ccncc2C1=O` gave RORgamma inh 2.2µM* and Gal4-VP16 FLuc 5.6µM*.
COc1ccccc1-c1cnc(C(O)c2ccccc2)[nH]1 (stereo not drawn) was read as GLP-1R agonist 6%, GLP1R cytotox 1% and GLP-1R inv ag -14%.
`CCOc1ccccc1C1CC(=O)Nc2c1c(=O)n(C)c1ncnn21` (stereo not drawn) gave GLP-1R agonist -6%, GLP1R cytotox 5% and GLP-1R inv ag 13%.
For Cc1c(Cl)cccc1NC(=S)N1CCCN(Cc2ccccc2F)C1 the results were RORgamma inh 13µM*, GLP-1R agonist 5%, GLP1R cytotox inconclusive, Gal4-VP16 FLuc inconclusive and GLP-1R inv ag inconclusive.
`CCCCSc1nnc2n(-c3ccc(OC)cc3)c(=O)c3c4c(sc3n12)COC(C(C)C)C4` (stereo not drawn) gave GLP1R cytotox -4% and GLP-1R inv ag 9%.
Cc1ccc2nc(-c3ccc(O)cc3)c(Nc3ccc(Cl)cc3)n2c1 was read as GLP1R cytotox -4% and GLP-1R inv ag inconclusive.
For O=C(NCCC1=CCCCC1)c1ccc2c(c1)N(Cc1ccc(Cl)cc1)C(=O)c1ccccc1S2(=O)=O the results were GLP-1R agonist -3%, GLP1R cytotox -9% and GLP-1R inv ag inconclusive.
For C[C@@H](c1ccccc1)N1C(=O)[C@H]2[C@@H]3[C@H](O)C=CC(=O)[C@H]3CC[C@H]2C1=O the results were RORgamma inh inconclusive and Gal4-VP16 FLuc -12%[10 µM].
Screening C/C(=N\NC(=O)c1c[nH]c2ccccc12)c1ccco1 returned RORgamma inh -3%, GLP-1R agonist -6%, GLP1R cytotox -17%, Gal4-VP16 FLuc -7% and GLP-1R inv ag 15%.
Cc1ccccc1NC(=S)NCc1ccco1 was read as RORgamma inh 13µM*, GLP-1R agonist 3%, GLP1R cytotox -2%, Gal4-VP16 FLuc inconclusive and GLP-1R inv ag 0%.
For O=C(NC(=S)Nc1ccc(N2CCCCC2)cc1)c1ccc2c(c1)OCCO2 the results were RORgamma inh 3.5µM*, GLP-1R agonist -16%, GLP1R cytotox inconclusive, Gal4-VP16 FLuc 5µM* and GLP-1R inv ag inconclusive.
CCNC(=S)/N=C(/Nc1ccccc1)Nc1nc(C)cc(C)n1 was read as RORgamma inh 0.79µM*, GLP-1R agonist inconclusive, GLP1R cytotox inconclusive, Gal4-VP16 FLuc 3.2µM* and GLP-1R inv ag inconclusive.
S=C(NCCc1ccccc1)N/N=C/c1cccs1 was read as GLP-1R agonist 10%, GLP1R cytotox inconclusive and GLP-1R inv ag inconclusive.
For COc1ccc(/C=C/C(=O)Nc2ccc3c(c2)CCC3)cc1OC the results were RORgamma inh inconclusive, GLP-1R agonist 2%, GLP1R cytotox -14%, Gal4-VP16 FLuc 4µM* and GLP-1R inv ag inconclusive.
For O=C(CSc1nnc(-c2ccc3c(c2)OCO3)o1)Nc1ncc(C(F)(F)F)cc1Cl the results were RORgamma inh 4µM*, GLP-1R agonist -3%, GLP1R cytotox 3%, Gal4-VP16 FLuc inconclusive and GLP-1R inv ag 0%.
Screening CCC(=O)N1CCN(c2ccc(NC(=S)NC(=O)c3cccc([N+](=O)[O-])c3)cc2)CC1 returned RORgamma inh inconclusive, GLP-1R agonist 4%, GLP1R cytotox 9%, Gal4-VP16 FLuc inconclusive and GLP-1R inv ag 0%.
COc1ccccc1-c1c(C)nn2c(N3CCN(c4ccc(Cl)cc4)CC3)cc(C)nc12 was read as GLP1R cytotox 0% and GLP-1R inv ag -3%.
For O=S(=O)(NC(=S)NC1CCCCC1)c1cccs1 the results were RORgamma inh 11µM*, GLP-1R agonist 1%, GLP1R cytotox 12%, Gal4-VP16 FLuc -84% and GLP-1R inv ag 1%.
For COc1ccc(C2=C(Nc3ccc(Br)c(C)c3)c3ccccc3C2=O)cc1 the results were GLP1R cytotox 1% and GLP-1R inv ag inconclusive.
Screening O=C(COc1ccccc1F)Nc1ccc2oc(-c3cccc(Cl)c3)nc2c1 returned GLP1R cytotox -1% and GLP-1R inv ag 15%.
For COc1ccccc1C(=O)NC1(C(F)(F)F)C(=O)Nc2c1c(=O)[nH]c(=O)n2-c1ccc(F)cc1 (stereo not drawn) the results were GLP-1R agonist -4%, GLP1R cytotox 5% and GLP-1R inv ag -5%.
Screening CN(c1ccccc1)S(=O)(=O)c1ccc(C(=O)Nc2nnc(C3CC3)s2)cc1 returned RORgamma inh -6%, GLP-1R agonist 9%, GLP1R cytotox -1%, Gal4-VP16 FLuc -2% and GLP-1R inv ag -2%.
COc1cc(NC(=O)CN2CCCN(Cc3cccc(F)c3)S2(=O)=O)cc(OC)c1 was read as GLP1R cytotox -3% and GLP-1R inv ag -17%.
